# From PubChem BioAssay (NCATS)
# Where “and” joins values, the source holds several entries; their conditions need not be identical. Equal entries are not always repeated. Records with an inconclusive call do not appear. A number with no mark means an inactive call. Calls follow the shape of the dose curve; as a rule, active = well fitted activation curve with a large enough effect; inconclusive = small, poorly fitted or top-dose-only effect; inactive = no such curve, though single readings can be large or run the other way.
# Target: Cellular tumor antigen p53 (Homo sapiens) (UniProt P04637)
# Sequence (P04637 whole entry, looked up): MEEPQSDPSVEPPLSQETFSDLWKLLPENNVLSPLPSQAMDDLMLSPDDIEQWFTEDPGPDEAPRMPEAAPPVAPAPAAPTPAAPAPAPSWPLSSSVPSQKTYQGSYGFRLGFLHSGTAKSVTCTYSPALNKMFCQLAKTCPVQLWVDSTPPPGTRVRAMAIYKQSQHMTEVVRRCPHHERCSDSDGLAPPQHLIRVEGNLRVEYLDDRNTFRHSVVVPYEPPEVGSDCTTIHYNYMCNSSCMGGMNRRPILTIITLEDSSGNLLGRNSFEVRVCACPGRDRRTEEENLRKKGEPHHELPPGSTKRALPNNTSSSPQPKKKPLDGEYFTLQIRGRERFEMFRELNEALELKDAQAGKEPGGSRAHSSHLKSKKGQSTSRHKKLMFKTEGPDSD
# Test: Primary qHTS for small molecule compounds that upregulate eGFP-tagged delta133p53alpha (in N-terminal) cells. (AID 2060322);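 also: cells pre-induced with doxycycline then dosed without doxycycline; series mostly up to about 56 µM; 0% = DMSO vehicle and 100% = reference activator; nearly all actives have a fitted effect of over 75% in size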
# Settings: NCI-H358 eGFP-delta133p53alpha fluorescence, 24 h; activation: hits give high values
# Procedure, shortened: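 NCI-H358 cells pre-induced 24 h with 10 ng/ml doxycycline for eGFP-delta133p53alpha, plated dox-free and exposed 24 h at 37C to titrated compounds. Fixed, Hoechst-stained; gated GFP peak intensity by laser scanning cytometry, normalized to DMSO (0%) and 57.5 uM 5-azacytidine (100%).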
row,SMILES,activation
1,O=c1cc(N2CCOCC2)oc2c(-c3ccccc3)cccc12,3.72% and -10.8%
2,Cc1nc(N=Nc2cc(S(=O)(=O)O)c3cc([N+](=O)[O-])cc(S(=O)(=O)O)c3c2)c(COP(=O)(O)O)c(C=O)c1O,-72.9%
3,NC(=O)C1=CN(C2OC(COP(=O)(O)OP(=O)(O)OC[C@H]3O[C@@H](n4cnc5c(N)ncnc54)[C@H](OP(=O)(O)O)[C@@H]3O)C(O)C2O)C=CC1 (stereo not given in full),-2.48%
4,CC1=C(/C=C/C(C)=C/C=C/C(C)=C/C(=O)O)C(C)(C)CCC1,11.9% and -12.6%
5,COc1ccccc1N1CCN(CC(O)COc2cccc3ccccc23)CC1 (stereo not given),17.1% and 24.3% and -36.9%
6,COc1ccccc1N1CCN(CCN2C(=O)CC3(CCCC3)CC2=O)CC1,3.57% and -22.5%
7,N#C/C(=C\c1ccc(O)c(O)c1)C(=O)NCCCNC(=O)/C(C#N)=C/c1ccc(O)c(O)c1,-33.4%
8,Cc1[nH]c(=O)c(C#N)cc1-c1ccc2nccn2c1,-19.2% and 47.5% and 13.7%
9,Cc1oncc1C(=O)Nc1ccc(C(F)(F)F)cc1,-3.35% and -18.5% and -19%
10,c1ccc(C(NCc2cccnc2)(c2ccccc2)c2ccccc2)cc1,-2.89%
11,CN1CCN(C2=Nc3ccccc3Oc3ccc(Cl)cc32)CC1,-10% and -16.8%
12,O=C1c2c(O)cc(O)cc2OC(c2ccc(O)c(O)c2)C1O (stereo not given),31.8% and -16.9%
13,CO/N=C(\C(=O)N[C@@H]1C(=O)N2C(C(=O)O)=C(CSc3nc(=O)c(O)nn3C)CSC12)c1csc(N)n1 (stereo not given in full),4.05%
14,O=C(Nc1cccc(C(=O)Nc2ccc(S(=O)(=O)O)c3cc(S(=O)(=O)O)cc(S(=O)(=O)O)c23)c1)Nc1cccc(C(=O)Nc2ccc(S(=O)(=O)O)c3cc(S(=O)(=O)O)cc(S(=O)(=O)O)c23)c1,-8.79%
15,CCCCC#Cc1nc(NC)c2ncn([C@@H]3O[C@H](CO)[C@@H](O)[C@H]3O)c2n1,-3.87%
16,CCn1cc(C(=O)O)c(=O)c2cc3c(cc21)OCO3,2.82% and -18.3%
17,NNCCc1ccccc1,11.9% and 3.32% and -5.28%
18,O=C(c1cc(O)c(O)c([N+](=O)[O-])c1)c1ccccc1F,-61.3%
19,COc1cc(/C=C(\C#N)C(=O)Nc2nnc(C(F)(F)F)s2)ccc1OCc1ccc(C(F)(F)F)cc1C(F)(F)F,-42%
20,O=c1ccc2ccc(O)c(O)c2o1,0.546% and -34.3%

row,SMILES,activation
1,Clc1ccc2c(N3CCN(CCCN4CCN(c5ccnc6cc(Cl)ccc56)CC4)CC3)ccnc2c1,26.5%
2,Cn1c(=O)c2[nH]c(-c3ccc(S(=O)(=O)O)cc3)nc2n(C)c1=O,1.02%
3,COc1ccc(NC(=O)/C=C/c2ccc(Cl)cc2)cc1,-18.7%
4,CC1(C)NC(=O)N(c2ccc([N+](=O)[O-])c(C(F)(F)F)c2)C1=O,-8.47% and -2.88% and -17.8%
5,Cn1ncc(S(=O)(=O)Cc2ccccc2)c(Br)c1=O,-32.8%
6,O=C(O)C1=CCCN(CCON=C(c2ccccc2)c2ccccc2)C1,20.9%
7,S=c1[nH]c(-c2ccccc2)cn1-c1ccccc1,-21.8%
8,C=Cc1c(C)c2cc3[nH]c(cc4nc(cc5nc(cc1[nH]2)C(C)=C5CCC(=O)O)C(CCC(=O)O)=C4C)c(C)c3C=C,-11.7% and -48.8%
9,CN(C)C/C=C(/c1ccc(Br)cc1)c1cccnc1,-2.82% and -52.8%
10,NS(=O)(=O)c1cccc2c1c([N+](=O)[O-])cc1nc(O)c(O)nc12,-8.06%
11,CCCCS(=N)(=O)CC[C@H](N)C(=O)O (stereo not given in full),-3.27%
12,CCCCCCCC/C=C\CCCCCCCC(=O)NCc1ccc(O)c(OC)c1,-13% and -42.7%
13,Cn1ccc2cc3c(cc21)CCN3C(=O)Nc1cccnc1,20.1% and 12% and -55.1%
14,O=C1Nc2ccc(I)cc2/C1=C/c1cc(Br)c(O)c(Br)c1,-56.5%
15,COc1ccccc1OCC(O)CN1CCN(CC(=O)Nc2c(C)cccc2C)CC1 (stereo not given),-19.2% and 6.83% and -14.1%
16,C[C@H](Cc1ccc(O)c(O)c1)[C@@H](C)Cc1ccc(O)c(O)c1,8.19%
17,CCN(CC)C(C)CN1c2ccccc2Sc2ccccc21 (stereo not given),-8.47% and -0.322%
18,Cc1cccc(C)c1OCC(N)C(C)C (stereo not given),-8.7%
19,Cc1c(OCC(F)(F)F)ccnc1CS(=O)c1nc2ccccc2[nH]1 (stereo not given),8.47% and 28.3%
20,COc1ccc(/C=C/C(=O)Nc2ccccc2C(=O)O)cc1OC,22.3% and 8.92%
